Results on 34 molecules are retold here after PubChem BioAssay (NCI).

Holding throughout (experiment): NCI-60 one-dose screen, 48 h (100 = growth as untreated, 0 = no growth, -100 = all killed)
Common to all, as to conditions: 10 µM unless noted

Test [1] has as its system T-47D breast.
Test [2] relates to BT-549 breast.
The test system of test [3] is MDA-MB-435 melanoma.
Test [4] concerns SW-620 colon.
For test [5], the system named is MCF7 breast.
Test [6] relates to HCT-116 colon.
Test [7] relates to HCC-2998 colon.
The subject of test [8] is KM12 colon.

About 83,000 compounds went through this panel and 20% of them were active in at least one assay; those are over-represented in the sample as a whole.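 Cell lines were cultured in 96-well plates, exposed to a single compound concentration, and assessed for percent growth 48 hours later.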 Values without a mark were called inactive. Active and inactive are the calls of the source. Rule for the calls: active = growth percent below 10; inactive = the rest.

`COC(=O)c1c2c(c(C)[n+]([O-])c1C)C(=O)C(NCc1ccc(F)cc1)=CC2=O`: the growth in test [1] was 6.75% (active); in test [2] it was 52.4%; in test [3], -72.9% (active); in test [4], 6.37% (active); in test [5], -0.8% (active); in test [6] it was 1.27% (active). Also, the values for the growth in test [7] and in test [8] were 25.7% and 19.9%, respectively.
Regarding `COC(=O)c1c2c(c(C)[n+]([O-])c1C)C(=O)C(NCc1ccc(F)c(Cl)c1)=CC2=O`, the growth in test [1] is -5.44% (active); in test [2] it was 43.7%; in test [3], -82.4% (active); in test [4], 5.47% (active); in test [5], -32.8% (active); in test [6], 0.429% (active). The values for the growth in test [7] and in test [8] were 13.3% and 11.5%, respectively.
Turning to `COc1ccc(/C=N\NC(=O)c2cc(-c3ccc(Br)cc3)n(-c3ccc(S(N)(=O)=O)cc3)n2)cc1`, the growth is 30.9% in test [1]; 76.1% in test [2]; -43.8% (active) in test [3]; 36.9% in test [4]; 18.3% in test [5]; 28.4% in test [6]. Further, the growth in test [8] was 30.8%.
On to `NC(N)=Nc1nc2ccccc2n2c1nc1ccccc12`, for which the growth in test [1] is 40.7%; in test [2], 83%; in test [3], 33.3%; in test [4], 24.9%; in test [5] it was 8.98% (active); in test [6] it was 18.2%. Also, the growth in test [7] is 46.3%; in test [8], 33.6%.
Regarding `O=C(O)c1ccc2c(c1Cl)C(=O)c1ccccc1C2=O`, the growth in test [1] is 101%; in test [2], 116%; in test [3], 78.3%; in test [4] it was 107%; in test [5], 94%; in test [6] it was 93.2%. Also, the growth in test [7] is 104%; in test [8], 107%.
Take `Fc1cnc(NC2CC2)nc1-c1cnc2ccc(N3CCOCC3)cn12`: the growth was 7.29% (active) in test [1]; -5.41% (active) in test [2]; 0.301% (active) in test [3]; 5.59% (active) in test [4]; 2.32% (active) in test [5]; 3.97% (active) in test [6]. Also, the growth in test [8] is -2.57% (active).
Take `COc1ccc(C(=NN=C(N)N)c2ccc(OC)cc2)cc1`: the growth was 8.87% (active) in test [1]; 30.6% in test [2]; -35.2% (active) in test [3]; 25.3% in test [4]; 5.47% (active) in test [5]; 21.5% in test [6]. In addition, in test [8], the growth is 21.2%.
Consider `COc1cccc(-c2nn(-c3ccccc3)cc2-c2ccnc(NCCNC(=O)Nc3ccc(Cl)c(Cl)c3)c2)c1`, for which the growth in test [1] is 12.6%; in test [2], -4.67% (active); in test [3] it was -66.9% (active); in test [4] it was 18.3%; in test [5], 6.67% (active); in test [6], 0.717% (active). The growth in test [8] is -33.8% (active).
Consider `O=c1ccn2nc3ccccc3c2[nH]1`, for which the growth in test [1] was 95%; in test [2], 98.2%; in test [3], 118%; in test [4], 114%; in test [5], 107%; in test [6], 103%. The growth in test [8] is 112%.
Take `CCN(CC)CCCNc1ccc(Nc2ccc(OC)cc2)cc1`: the growth in test [1] is 118%; in test [2], 59%; in test [3], 82.7%; in test [4], 49.7%; in test [5] it was 110%; in test [6], 82.2%. In addition, in test [8], the growth was 85.3%.
As to `O=C1/C(=C\c2c[nH]c3ccccc23)c2ccccc2N1c1c(Cl)cccc1Cl`, the growth was 1.28% (active) in test [1]; -22.1% (active) in test [2]; -21.6% (active) in test [3]; 5.11% (active) in test [4]; 0.197% (active) in test [5]; -100% (active) in test [6]. For the same molecule, the growth in test [8] was -82.3% (active).
As for `COc1ccc(CNC(=O)C(O)C(Cc2ccccc2)NC(=O)c2[nH]c3ccccc3c(=O)c2C)cc1OC` (centres undefined), the growth in test [1] is 97.8%; in test [2], 104%; in test [3] it was 101%; in test [4] it was 113%; in test [5] it was 99.7%; in test [6] it was 106%. Also, the growth in test [7] is 117%; in test [8], 105%.
On to `COc1ccc2c(c1)O/C(=C\c1cccc(OCC(=O)Nc3nc(C)c(C)s3)c1)C2=O`, for which the growth in test [1] was 75.7%; in test [2], -81.9% (active); in test [3] it was 80%; in test [4], -39% (active); in test [5], 93.8%; in test [6], 66.6%. In test [8], the growth is 1.92% (active).
Take `COc1ccc(-c2c(N)n[nH]c2-c2ccc(Cl)cc2O)cc1OC`: the growth in test [1] is 91.2%; in test [2], 105%; in test [3] it was 69.7%; in test [4], 102%; in test [5], 86%; in test [6] it was 90.1%. For the same molecule, the growth in test [8] was 83%.
Regarding `Cn1c(=O)c2[nH]c(NN)nc2n(C)c1=O`, the growth in test [1] is 104%; in test [2] it was 84.7%; in test [3], 106%; in test [4] it was 97.8%; in test [5], 104%; in test [6], 102%. Further, in test [8], the growth was 119%.
In the case of `CCC(CO)Nc1nc2ccc(Cl)cc2c2ccccc12` (centres undefined), the growth is 59.5% in test [1]; 70.6% in test [2]; 58% in test [3]; 79.7% in test [4]; 72.7% in test [5]; 71.5% in test [6]. In addition, the results for the growth in test [7] and in test [8] were 54.9% and 45.7%, respectively.
Consider `COC(=O)/C=C1\S/C(=N\NS(=O)(=O)c2ccc(C)cc2)N(c2ccccc2)C1=O`, for which the growth in test [1] was 99.2%; in test [2], 115%; in test [3], 102%; in test [4], 106%; in test [5], 94.5%; in test [6], 103%. Moreover, in test [8], the growth is 101%.
`CCc1ccccc1NC(=O)/C(C#N)=C/c1ccc(OC)cc1`: the growth was 88.7% in test [1]; 112% in test [2]; 110% in test [3]; 94.4% in test [4]; 106% in test [5]; 89.1% in test [6]. Also, the growth in test [8] was 91.4%.
As to `O=c1c2c3c(sc2n2c(-c4cc(-c5ccccc5)nn4-c4ccccc4)nnc2n1Cc1ccccc1)CCCC3`, the growth in test [1] was 72.5%; in test [2], 97.4%; in test [3], 85.2%; in test [4], 83.2%; in test [5], 68.3%; in test [6] it was 55.4%. Further, the growth in test [8] is 84.1%.
Regarding `Cc1ccc(/C=C2\C(=O)N(C)c3ccc(S(=O)(=O)Nc4ccc(C(C)(C)C)cc4)cc32)s1`, the growth in test [1] is 55%; in test [2], 87.4%; in test [3], 69.1%; in test [4], 50.4%; in test [5] it was 54.6%; in test [6], 37.2%. Besides, the growth in test [8] was 59.9%.
For `COc1cc(N2C(=O)c3nccnc3C2=O)cc(OC)c1OC`, the growth in test [1] was 96.9%; in test [2], 95.2%; in test [3], 107%; in test [4] it was 104%; in test [5], 95.7%; in test [6], 103%. Moreover, the growth in test [8] was 110%.
Turning to `N=C1C(c2nc(-c3ccc(Br)cc3)cs2)=C(O)CN1Cc1cccnc1`, the growth in test [1] was 46.3%; in test [2] it was 39.9%; in test [3] it was 53.4%; in test [4], 81.5%; in test [5], 77.9%; in test [6], 21.4%. The growth in test [7] was 85.9%; in test [8], 61.7%.
On to `O=C(CC(SCc1ccccc1)c1ccccc1)c1ccccc1` (centres undefined), for which the growth in test [1] was 74.7%; in test [2], 94%; in test [3], 84.6%; in test [4], 83.5%; in test [5] it was 14.6%; in test [6], 37.2%. In addition, the growth in test [8] is 84.8%.
As for `COc1cc(C2CC(=O)Nc3c2c(C)nn3-c2nc3ccccc3[nH]2)c(OC)c2c1OCO2` (centres undefined), the growth in test [1] was 67.2%; in test [2], 76%; in test [3] it was -20.2% (active); in test [4], 47.1%; in test [5], 45.3%; in test [6], 61.6%. The growth in test [7] is 97.5%; in test [8], 52.1%.
With `O=C1c2cccc(NCCN=Cc3cc([N+](=O)[O-])ccc3O)c2C(=O)c2c(NCCN=Cc3cc([N+](=O)[O-])ccc3O)cccc21`, the growth is 75.8% in test [1]; 107% in test [2]; 99.3% in test [3]; 29.8% in test [4]; 20.8% in test [5]; 33.3% in test [6]. Moreover, the growth in test [8] is 46.8%.
Regarding `O=C(NCCCNc1cc(-c2cn(-c3ccccc3)nc2-c2cccc(O)c2)ccn1)c1ccc(F)cc1`, the growth in test [1] was -10.8% (active); in test [2], -6.04% (active); in test [3] it was -67.7% (active); in test [4], 5.38% (active); in test [5], 13.7%; in test [6], 10.8%. The growth was -60% (active) in test [7] and 12% in test [8].
As for `O=C(NC(CSSCC(NC(=O)c1ccccc1)C(=O)O)C(=O)O)c1ccccc1` (centres undefined), the growth in test [1] is 99.4%; in test [2], 91.1%; in test [3] it was 103%; in test [4] it was 103%; in test [5], 117%; in test [6], 98.9%. For the same molecule, the growth in test [8] was 97.9%.
As for `O=C(Nc1cccc(Cl)c1)c1cc(N=Nc2ccc([N+](=O)[O-])cc2Cl)ccc1O`, the growth was 53.6% in test [1]; 81% in test [2]; 90.5% in test [3]; 86.1% in test [4]; 32% in test [5]; 52.9% in test [6]. The growth in test [8] is 93.7%.
As for `O=C(/C=C/c1ccc(Cl)nc1)c1ccc(Cl)cc1Cl`, the growth is 91.6% in test [1]; 110% in test [2]; 89.9% in test [3]; -33.2% (active) in test [4]; 17.1% in test [5]; 36.7% in test [6]. Moreover, the growth is 114% in test [7] and 76.5% in test [8].
Turning to `CCN(CCNc1ccc(C)c2sc3ccccc3c(=O)c12)CC(C)(C)O`, the growth was 80.7% in test [1]; 93.4% in test [2]; 79% in test [3]; 73.6% in test [4]; 81.8% in test [5]; 60% in test [6]. Also, the growth in test [8] is 48.3%.
Take `CC(C)C(NC(=O)C1(NC(=O)OCc2ccccc2)CCCC1)C(=O)O` (centres undefined): the growth was 103% in test [1]; 83.7% in test [2]; 109% in test [3]; 96.9% in test [4]; 105% in test [5]; 97.6% in test [6]. Also, the growth in test [8] was 111%.
For the molecule `COC(=O)[C@]12CC[C@@H](C)[C@H](C)[C@@H]1C1=CC[C@@H]3[C@@]4(C)C(C=O)=C[C@@](C)(COC(=O)/C=C/c5ccccc5)[C@@H]4[C@H](O)C[C@@]3(C)[C@]1(C)CC2`, the growth in test [1] was -6.88% (active); in test [2] it was -7.43% (active); in test [3] it was -6.08% (active); in test [4] it was 5.68% (active); in test [5], 10.6%; in test [6] it was -72.5% (active). Further, the growth is -29.9% (active) in test [7] and 6.25% (active) in test [8].
With `COC(=O)[C@]12CC[C@@H](C)[C@H](C)[C@@H]1C1=CC[C@@H]3[C@@]4(C)C(C=O)=C[C@@](C)(COC(=O)c5ccco5)[C@@H]4C(=O)C[C@@]3(C)[C@]1(C)CC2`, the growth is 0.38% (active) in test [1]; 12.9% in test [2]; -10.1% (active) in test [3]; 31.4% in test [4]; 20.4% in test [5]; 12.6% in test [6]. The growth in test [8] was 23.1%.
Take `COc1ccc2c(c1)O/C(=C\c1cccc(OCC(=O)Nc3nc4ccccc4s3)c1)C2=O`: the growth in test [1] is 62.1%; in test [2], -51.7% (active); in test [3], 96.5%; in test [4], 79%; in test [5], 73.7%; in test [6], 76.5%. The growth in test [8] was 88.2%.
